Dicer inh – inhibitors of Dicer pre-microRNA processing, primary screen, biochemical, cat-ELCCA, chemiluminescence; cat-ELCCA pre-miR-21 Dicer processing; hits give high values; z-score at 25 µM; actives 6% (n = 47,000); AID 1347074, 2019; in the data active = z-score above about 3, passing the limit was not always enough;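 note: plate controls were vehicle for no effect and no enzyme for full effect; higher signal means more uncleaved substrate so more Dicer inhibition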
Target sequence (Q9UPY3 whole entry, looked up): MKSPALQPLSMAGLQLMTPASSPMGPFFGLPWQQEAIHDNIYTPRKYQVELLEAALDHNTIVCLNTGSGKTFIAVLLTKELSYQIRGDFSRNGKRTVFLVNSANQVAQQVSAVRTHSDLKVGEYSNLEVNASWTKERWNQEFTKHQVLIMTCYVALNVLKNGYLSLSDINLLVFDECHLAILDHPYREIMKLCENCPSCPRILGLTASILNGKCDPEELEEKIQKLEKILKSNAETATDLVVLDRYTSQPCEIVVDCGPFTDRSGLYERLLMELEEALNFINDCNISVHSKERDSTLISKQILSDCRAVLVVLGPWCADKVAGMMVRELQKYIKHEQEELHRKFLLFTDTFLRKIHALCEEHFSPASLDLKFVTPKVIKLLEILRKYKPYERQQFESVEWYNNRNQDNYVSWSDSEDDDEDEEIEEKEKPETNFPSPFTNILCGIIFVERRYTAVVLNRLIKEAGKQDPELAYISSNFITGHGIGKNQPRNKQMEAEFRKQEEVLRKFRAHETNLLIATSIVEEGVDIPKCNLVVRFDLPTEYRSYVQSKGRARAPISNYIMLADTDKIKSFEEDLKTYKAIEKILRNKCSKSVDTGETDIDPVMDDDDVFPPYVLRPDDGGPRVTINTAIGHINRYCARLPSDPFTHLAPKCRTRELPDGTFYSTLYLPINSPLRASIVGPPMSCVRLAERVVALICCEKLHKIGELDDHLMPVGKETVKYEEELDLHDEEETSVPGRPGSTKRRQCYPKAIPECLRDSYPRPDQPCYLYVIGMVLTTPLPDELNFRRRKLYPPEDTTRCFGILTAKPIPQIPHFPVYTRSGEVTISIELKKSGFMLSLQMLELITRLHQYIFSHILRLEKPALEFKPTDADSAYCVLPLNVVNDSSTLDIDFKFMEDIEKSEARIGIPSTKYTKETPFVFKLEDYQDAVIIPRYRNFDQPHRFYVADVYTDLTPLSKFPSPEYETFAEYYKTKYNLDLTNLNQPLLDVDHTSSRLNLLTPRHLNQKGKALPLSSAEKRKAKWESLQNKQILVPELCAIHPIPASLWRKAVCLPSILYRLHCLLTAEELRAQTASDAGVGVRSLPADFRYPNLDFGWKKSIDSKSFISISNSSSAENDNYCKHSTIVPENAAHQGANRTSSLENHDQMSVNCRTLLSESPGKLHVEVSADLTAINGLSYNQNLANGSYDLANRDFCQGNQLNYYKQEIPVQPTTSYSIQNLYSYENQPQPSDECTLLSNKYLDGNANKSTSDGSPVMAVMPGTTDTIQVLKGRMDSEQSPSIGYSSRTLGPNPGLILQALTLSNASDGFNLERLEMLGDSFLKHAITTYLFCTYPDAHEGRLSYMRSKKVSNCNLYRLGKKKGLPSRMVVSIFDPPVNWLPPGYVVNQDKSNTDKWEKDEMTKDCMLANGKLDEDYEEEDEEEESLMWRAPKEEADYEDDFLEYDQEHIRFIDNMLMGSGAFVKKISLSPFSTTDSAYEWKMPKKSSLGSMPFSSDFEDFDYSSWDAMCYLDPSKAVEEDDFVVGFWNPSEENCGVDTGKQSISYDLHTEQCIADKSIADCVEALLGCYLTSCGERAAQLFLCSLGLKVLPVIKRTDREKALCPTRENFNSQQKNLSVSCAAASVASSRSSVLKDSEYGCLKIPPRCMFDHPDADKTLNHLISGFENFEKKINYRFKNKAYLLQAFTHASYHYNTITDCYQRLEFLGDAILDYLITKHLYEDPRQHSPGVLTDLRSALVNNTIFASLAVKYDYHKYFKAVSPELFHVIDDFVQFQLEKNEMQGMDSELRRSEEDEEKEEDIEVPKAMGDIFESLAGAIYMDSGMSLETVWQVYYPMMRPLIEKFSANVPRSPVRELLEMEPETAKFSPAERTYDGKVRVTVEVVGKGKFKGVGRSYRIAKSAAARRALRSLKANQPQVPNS
* marks the source's active call; other numbers are inactive results. The full list was thinned out, with hits kept by preference.

What do the screens show for `Cn1c(-c2ccccc2)cnc1NCc1cc(Cl)ccc1O`?
Dicer inh: 1.5

Results for O=C1C=C(N2CCN(c3ccc(F)cc3)CC2)C2(CCCCC2)O1 ?
Dicer inh: -0.74

What do the screens show for `O=C(O)Cn1nnc(-c2ccccc2F)n1`?
Dicer inh: 1.5

Results for O=C(Cn1c(=O)oc2ccccc21)Nc1nnc(SCC(=O)N2CCOCC2)s1 ?
Dicer inh: 3.2*

What do the screens show for `Cc1ccc(NC(=O)N(C)CCc2ccccn2)cc1Cl`?
Dicer inh: 0.37

What do the screens show for `CC(NC(=O)OC(C)(C)C)C(=O)NCc1ccccc1` (centres undefined)?
Dicer inh: -0.32

What do the screens show for `Brc1cc2c(cc1Cn1c(-c3cncs3)nc3ccccc31)OCO2`?
Dicer inh: 4.3*

Results for COC(=O)c1sc2ncccc2c1O ?
Dicer inh: -0.01

How did CCCCCCn1c(NCc2cccs2)nc2ccccc21 do in these assays?
Dicer inh: 2.3

Results for Cc1cc(C(F)(F)F)cc(NNS(=O)(=O)c2cc(C(F)(F)F)cc(C(F)(F)F)c2)n1 ?
Dicer inh: 0.82

What do the screens show for `CS/C(=C/C(=O)c1ccco1)Nc1ccccc1Cl`?
Dicer inh: -1.5

How did O=C(N1CCN(c2ccccc2)CC1)N1c2ccccc2Sc2ccccc21 do in these assays?
Dicer inh: 1.3

What do the screens show for `COc1cccc(C2CC(C(F)(F)F)n3ncc(C(=O)O)c3N2)c1` (centres undefined)?
Dicer inh: -0.84

How did CCOc1ccc2nc(NC3=NCN(CCN4CCOCC4)CN3)nc(C)c2c1 do in these assays?
Dicer inh: -0.56

How did Cc1ccc(S(=O)(=O)Nc2ccc(-c3cn4cccc(C)c4n3)cc2)cc1C do in these assays?
Dicer inh: 8.6*

How did Cc1ccc(S(=O)(=O)Nc2cc(C)c(Br)cc2NS(=O)(=O)c2ccc(C)cc2)cc1 do in these assays?
Dicer inh: 7.2

What do the screens show for `Cc1cn2c3ccccc3n(CCN3CCCC3)c2n1`?
Dicer inh: 0.49

Results for CC(=O)NC(Nc1ccccc1F)(C(F)(F)F)C(F)(F)F ?
Dicer inh: -0.49

Results for CC(C)(CC(=O)O)CC(=O)NCc1csc2ccccc12 ?
Dicer inh: 4.5*

What do the screens show for `O=C1CC(c2ccc(Cl)cc2)Sc2nc(-c3ccccc3)nn21` (centres undefined)?
Dicer inh: 4.1*

How did COc1cc(C(=O)O)cc(Br)c1OC do in these assays?
Dicer inh: 0.34

How did CSc1sc(-c2ccnc(SCc3ccc(Cl)cc3)n2)c(-c2ccccc2)c1C#N do in these assays?
Dicer inh: -0.87

Results for O=C(c1ccc(F)cc1)C(C(=O)N1CCN(C/C=C/c2ccccc2)CC1)n1ccccc1=O (centres undefined) ?
Dicer inh: -0.72

Results for Cc1cc(C)n2nc(C(=O)N3CCOCC3)nc2n1 ?
Dicer inh: 4.4*

What do the screens show for `Cc1ccc(F)cc1NC(=O)N1CCN(c2cccc3nc(C(F)(F)F)ccc23)CC1`?
Dicer inh: 2

What do the screens show for `COc1cccc2c(=O)c3ccccc3oc12`?
Dicer inh: -0.98

What do the screens show for `CN(C)c1ccc(-n2nnnc2SCc2cc(F)cc(F)c2)cc1`?
Dicer inh: 0.78

How did C=CCn1c(NCc2ccc(N(CC)CC)cc2)nc2ccccc21 do in these assays?
Dicer inh: 2.3

How did COC(=O)c1c(N)oc2c(-c3ccc(C)cc3)c3c(C(=O)OC)c(N)oc3cc12 do in these assays?
Dicer inh: 3.8*

Results for Fc1ccc(C2=NN(c3ccccc3)C(c3ccc(F)cc3)C2)cc1 (centres undefined) ?
Dicer inh: 2.4

What do the screens show for `Cc1ccc(/C=N/Nc2ncnc3sc(-c4ccccc4)cc23)o1`?
Dicer inh: 3.8*

Results for CC(=O)OCc1ccccc1Sc1ccc([N+](=O)[O-])cc1C(=O)O ?
Dicer inh: -1.2

Results for CCCc1c(C)nc(SCC(=O)C(C)(C)C)[nH]c1=O ?
Dicer inh: 0.38

What do the screens show for `O=C1NN=C(c2ccccc2)/C1=C1\OC(c2ccccc2)=CS1`?
Dicer inh: -3.6

What do the screens show for `CC1(C)CC(=O)c2c(S(C)(=O)=O)sc(Br)c2C1`?
Dicer inh: -1.3

What do the screens show for `COc1cc2ccccc2cc1C(=O)Nc1nc2ccccc2s1`?
Dicer inh: -0.01

Results for O=C(/C=C/Sc1ccccn1)c1ccc(Br)cc1 ?
Dicer inh: 3*

What do the screens show for `COc1cc(OC)c(C2Nc3cccc4cccc(c34)N2)c(OC)c1`?
Dicer inh: 1.8

Results for COc1cccc(CN(C)C)c1O ?
Dicer inh: -1.3

What do the screens show for `O=S(=O)(c1ccccc1)N1CCC2(Cl)CCCCC2C1c1ccccc1` (centres undefined)?
Dicer inh: -1.5

How did CC(C#N)(Nc1ccccc1)c1ccncc1 (centres undefined) do in these assays?
Dicer inh: 3.4*

Results for CCOc1ccc(C(Nc2ccccn2)c2c(O)ccc3ncccc23)cc1 (centres undefined) ?
Dicer inh: 0.64

How did COC(=O)c1sc(N2C(=O)c3oc4ccccc4c(=O)c3C2c2ccc(C)cc2)nc1C (centres undefined) do in these assays?
Dicer inh: -0.77

Results for Cc1cc2nc(-c3cc4cc(Cl)cc(Cl)c4oc3=O)[nH]c2cc1C ?
Dicer inh: 4.7*

What do the screens show for `O=C(CN(Cc1ccccc1)Cc1ccccc1)N1c2ccccc2Sc2ccccc21`?
Dicer inh: 1.4

What do the screens show for `O=c1onc(-c2ccccc2)n1-c1cccc([N+](=O)[O-])c1`?
Dicer inh: -0.1

Results for C=CCN1C(=O)C(O)(CC(=O)c2ccccc2OC)c2ccccc21 (centres undefined) ?
Dicer inh: 1.1

What do the screens show for `O=C(CC1(O)C(=O)Nc2ccccc21)CC1(O)C(=O)Nc2ccccc21` (centres undefined)?
Dicer inh: -0.07

Results for CCCCOC(=O)C1=C(C)NC2=C(C(=O)CC(C)(C)C2)C1c1cc2c(cc1Cl)OCO2 (centres undefined) ?
Dicer inh: 0.07

How did O=C(NNc1cccc(C(F)(F)F)n1)c1c(F)cccc1F do in these assays?
Dicer inh: 1.5

Results for N#Cc1ccsc1NC(=O)CSCC(=O)O ?
Dicer inh: -0.14

Results for COC(=O)c1c(OC)ccc(N=C/C(C(C)=O)=C(\C)O)c1OC ?
Dicer inh: -0.8

Results for CCOc1ccc(-c2cnc(NCc3cc(Cl)ccc3O)n2C)cc1 ?
Dicer inh: 2.8

What do the screens show for `COC(=O)c1ccc(S(=O)(=O)N(C)C)n1C`?
Dicer inh: -1.5

What do the screens show for `O=C(O)CCc1c[nH]c2ccccc12`?
Dicer inh: -2.2

Results for CCOc1ccc(/C=N/NC(=S)NCCCOC)cc1 ?
Dicer inh: 0.51

Results for COc1ccc(NC(=O)c2scc(S(=O)(=O)C(C)C)c2N)cc1 ?
Dicer inh: -0.51

How did Cc1cc2oc3c(c(=O)c2cc1C)C(c1cccc(O)c1)N(c1ccccn1)C3=O (centres undefined) do in these assays?
Dicer inh: 0.62

What do the screens show for `CN(C(=O)Cn1c(-c2cncs2)nc2ccccc21)c1ccccc1`?
Dicer inh: 0.95

Results for O=C(Nc1nnc(CCSc2ccc3ccccc3c2)s1)c1ccco1 ?
Dicer inh: 1

What do the screens show for `COc1ccc(C2CC(C(F)(F)F)n3nc(C(N)=O)cc3N2)cc1OC` (centres undefined)?
Dicer inh: -0.89

How did COc1ccccc1N1CCN(S(=O)(=O)c2cccc3ccccc23)CC1 do in these assays?
Dicer inh: 3.3*

How did CC(C)(C)OC(=O)NCC(=O)NNC(=S)Nc1ccccc1 do in these assays?
Dicer inh: -0.45

What do the screens show for `c1ccc(-c2noc(CSc3nnc(-c4ccco4)n3-c3ccccc3)n2)cc1`?
Dicer inh: 0.44

How did Cn1c(=O)c2c(nc(NCCCn3ccnc3)n2Cc2cccc3ccccc23)n(C)c1=O do in these assays?
Dicer inh: -0.49

What do the screens show for `COc1ccc(C2Nc3ccc(C)cc3-c3cc(C)nn32)c(OC)c1` (centres undefined)?
Dicer inh: 0.75

Results for Cc1nnc2c(N3CCN(Cc4ccccc4)CC3)nc3ccccc3n12 ?
Dicer inh: -0.28

High-throughput results deposited in PubChem by Center for Chemical Genomics, University of Michigan.
